Results on 30 sequences are retold here after publication PMC10812921, “Transcriptional Coactivator BOB1 (OBF1, OCA-B) Modulates the Specificity of DNA Recognition by the POU-Domain Factors OCT1 and OCT2 in a Monomeric Configuration”.

One test concerns the target POU1 (OCT1 POU domain) (human, UniProt P14859 260-458). Nature of the test: EMSA-SELEX-seq; no BOB1; 20 mM Tris-HCl pH 7.6, 140 mM NaCl, 10% glycerol, 0.5 mM EDTA, 0.05% Triton X-100, 0.1 mg/mL BSA, 0.1 mg/mL poly(dI-dC), 5 mM DTT, room temperature, 20 min; high values mean tight binding. The settings on record: protein: recombinant; dsDNA, one strand shown. An outline of the steps:
(§1)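 Binding preference is the percentage of sequenced 8-mers matching a motif pattern. Tagged POU-domain proteins expressed in E. coli BL21 were purified under denaturing conditions and renatured. For binding, 30 ng protein met 300 ng of a PCR-amplified double-stranded random 35-nt library, with or without 28 ng coactivator protein, in 20 μL Tris–HCl pH 7.6 binding buffer for 20 min at RT. Complex bands were cut from native 6% PAGE, eluted and PCR-amplified over four rounds, then Illumina-sequenced.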

The next test addresses T1, POU2 (OCT2 POU domain) (human, UniProt P09086 175-386).
T1 sequence: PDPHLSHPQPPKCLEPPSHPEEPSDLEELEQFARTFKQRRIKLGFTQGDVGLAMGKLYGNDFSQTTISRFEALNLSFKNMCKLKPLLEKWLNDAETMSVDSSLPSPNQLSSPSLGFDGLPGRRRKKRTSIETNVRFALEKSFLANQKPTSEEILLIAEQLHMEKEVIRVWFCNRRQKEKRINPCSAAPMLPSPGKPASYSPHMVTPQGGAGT
Described as above. The settings on record: protein: recombinant; dsDNA, one strand shown. An outline of the steps:
as §1

Test [1] addresses POU1 (OCT1 POU domain);BOB1 (OBF1, OCA-B) (human;human, UniProt P14859;Q16633 260-458;1-256, |). Briefly: EMSA-SELEX-seq; with BOB1 (ternary complex band); 20 mM Tris-HCl pH 7.6, 140 mM NaCl, 10% glycerol, 0.5 mM EDTA, 0.05% Triton X-100, 0.1 mg/mL BSA, 0.1 mg/mL poly(dI-dC), 5 mM DTT, room temperature, 20 min; high values mean tight binding. To be noted: protein: recombinant;recombinant; copies: 1;1; dsDNA, one strand shown. The method, boiled down: as §1

Test [2] deals with T2, POU2 (OCT2 POU domain);BOB1 (OBF1, OCA-B) (human;human, UniProt P09086;Q16633 175-386;1-256, |).
T2 sequence 1: T1 sequence
T2 sequence 2: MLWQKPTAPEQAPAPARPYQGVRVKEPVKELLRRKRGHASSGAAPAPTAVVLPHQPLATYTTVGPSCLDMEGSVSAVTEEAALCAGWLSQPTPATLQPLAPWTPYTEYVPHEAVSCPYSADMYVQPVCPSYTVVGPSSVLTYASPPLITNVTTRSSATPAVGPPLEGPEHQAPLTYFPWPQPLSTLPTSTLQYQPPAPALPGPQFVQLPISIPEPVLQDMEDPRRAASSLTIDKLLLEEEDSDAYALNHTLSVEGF
Described as above. To be noted: protein: recombinant;recombinant; copies: 1;1; dsDNA, one strand shown. An outline of the steps: as §1

POU1 (OCT1 POU domain), sequence (P14859 260-458): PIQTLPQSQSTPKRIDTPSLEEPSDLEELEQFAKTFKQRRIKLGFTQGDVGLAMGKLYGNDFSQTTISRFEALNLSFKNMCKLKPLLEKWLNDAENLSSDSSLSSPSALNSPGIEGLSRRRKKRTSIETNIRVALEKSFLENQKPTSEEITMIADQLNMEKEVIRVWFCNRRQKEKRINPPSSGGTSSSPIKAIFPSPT

On to ATTTGAAA, for which the binding signal with POU1 (OCT1 POU domain) was 0.142 % of ANNNNAAN 8-mers; in the test with POU2 (OCT2 POU domain), 0.0995 % of ANNNNAAN 8-mers; in test [1], 0.178 % of ANNNNAAN 8-mers; in test [2], 0.0933 % of ANNNNAAN 8-mers.

With AAGTTAAT, the binding signal with POU1 (OCT1 POU domain) was 0.165 % of ANNNNAAN 8-mers; with POU2 (OCT2 POU domain), 0.178 % of ANNNNAAN 8-mers; in test [1], 0.102 % of ANNNNAAN 8-mers; in test [2], 0.102 % of ANNNNAAN 8-mers.

On to ATTGAAAA, for which the binding signal with POU1 (OCT1 POU domain) is 0.09 % of ANNNNAAN 8-mers; with POU2 (OCT2 POU domain), 0.076 % of ANNNNAAN 8-mers; in test [1] it was 0.0925 % of ANNNNAAN 8-mers; in test [2], 0.0627 % of ANNNNAAN 8-mers.

As to ACAGGAAT, the binding signal is 0.0622 % of ANNNNAAN 8-mers with POU1 (OCT1 POU domain), 0.0685 % of ANNNNAAN 8-mers with POU2 (OCT2 POU domain), 0.0476 % of ANNNNAAN 8-mers in test [1] and 0.0702 % of ANNNNAAN 8-mers in test [2].

On to ACTTTAAC, for which the binding signal with POU1 (OCT1 POU domain) is 0.032 % of ANNNNAAN 8-mers; with POU2 (OCT2 POU domain), 0.0345 % of ANNNNAAN 8-mers; in test [1] it was 0.0304 % of ANNNNAAN 8-mers; in test [2], 0.0355 % of ANNNNAAN 8-mers.

Take ATAAAAAA: the binding signal with POU1 (OCT1 POU domain) is 0.0995 % of ANNNNAAN 8-mers; with POU2 (OCT2 POU domain), 0.1 % of ANNNNAAN 8-mers; in test [1], 0.0823 % of ANNNNAAN 8-mers; in test [2], 0.0801 % of ANNNNAAN 8-mers.

Consider ATTCAAAG, for which the binding signal in the test with POU1 (OCT1 POU domain) is 0.281 % of ANNNNAAN 8-mers; in the test with POU2 (OCT2 POU domain), 0.201 % of ANNNNAAN 8-mers; in test [1], 0.314 % of ANNNNAAN 8-mers; in test [2], 0.242 % of ANNNNAAN 8-mers.

Regarding ATTCCAAT, the binding signal was 0.0767 % of ANNNNAAN 8-mers with POU1 (OCT1 POU domain), 0.11 % of ANNNNAAN 8-mers with POU2 (OCT2 POU domain), 0.057 % of ANNNNAAN 8-mers in test [1] and 0.0751 % of ANNNNAAN 8-mers in test [2].

In the case of AGCCGAAG, the binding signal in the test with POU1 (OCT1 POU domain) is 0.0168 % of ANNNNAAN 8-mers; in the test with POU2 (OCT2 POU domain), 0.0201 % of ANNNNAAN 8-mers; in test [1], 0.0195 % of ANNNNAAN 8-mers; in test [2] it was 0.0182 % of ANNNNAAN 8-mers.

AAATGAAG: the binding signal is 0.17 % of ANNNNAAN 8-mers with POU1 (OCT1 POU domain), 0.188 % of ANNNNAAN 8-mers with POU2 (OCT2 POU domain), 0.186 % of ANNNNAAN 8-mers in test [1] and 0.2 % of ANNNNAAN 8-mers in test [2].

On to AGTCAAAG, for which the binding signal with POU1 (OCT1 POU domain) was 0.116 % of ANNNNAAN 8-mers; with POU2 (OCT2 POU domain) it was 0.0748 % of ANNNNAAN 8-mers; in test [1], 0.187 % of ANNNNAAN 8-mers; in test [2], 0.0966 % of ANNNNAAN 8-mers.

ACGCGAAC: the binding signal with POU1 (OCT1 POU domain) was 0.0103 % of ANNNNAAN 8-mers; in the test with POU2 (OCT2 POU domain), 0.0121 % of ANNNNAAN 8-mers; in test [1], 0.0109 % of ANNNNAAN 8-mers; in test [2], 0.0165 % of ANNNNAAN 8-mers.

In the case of AAGCGAAG, the binding signal in the test with POU1 (OCT1 POU domain) was 0.0271 % of ANNNNAAN 8-mers; with POU2 (OCT2 POU domain), 0.027 % of ANNNNAAN 8-mers; in test [1], 0.0238 % of ANNNNAAN 8-mers; in test [2], 0.0231 % of ANNNNAAN 8-mers.

Take ATGATAAC: the binding signal with POU1 (OCT1 POU domain) is 0.0339 % of ANNNNAAN 8-mers; in the test with POU2 (OCT2 POU domain), 0.0489 % of ANNNNAAN 8-mers; in test [1] it was 0.0332 % of ANNNNAAN 8-mers; in test [2] it was 0.0479 % of ANNNNAAN 8-mers.

In the case of AATCTAAA, the binding signal is 0.107 % of ANNNNAAN 8-mers in the test with POU1 (OCT1 POU domain), 0.129 % of ANNNNAAN 8-mers with POU2 (OCT2 POU domain), 0.0726 % of ANNNNAAN 8-mers in test [1] and 0.0669 % of ANNNNAAN 8-mers in test [2].

For AGGTCAAG, the binding signal with POU1 (OCT1 POU domain) is 0.0297 % of ANNNNAAN 8-mers; in the test with POU2 (OCT2 POU domain), 0.042 % of ANNNNAAN 8-mers; in test [1], 0.0277 % of ANNNNAAN 8-mers; in test [2], 0.0289 % of ANNNNAAN 8-mers.

As for AAGCAAAT, the binding signal with POU1 (OCT1 POU domain) is 0.378 % of ANNNNAAN 8-mers; with POU2 (OCT2 POU domain), 0.27 % of ANNNNAAN 8-mers; in test [1], 0.906 % of ANNNNAAN 8-mers; in test [2], 0.826 % of ANNNNAAN 8-mers.

ATTGAAAG: the binding signal with POU1 (OCT1 POU domain) was 0.0603 % of ANNNNAAN 8-mers; in the test with POU2 (OCT2 POU domain), 0.0604 % of ANNNNAAN 8-mers; in test [1], 0.0632 % of ANNNNAAN 8-mers; in test [2], 0.0611 % of ANNNNAAN 8-mers.

On to AGGGAAAT, for which the binding signal with POU1 (OCT1 POU domain) is 0.549 % of ANNNNAAN 8-mers; with POU2 (OCT2 POU domain) it was 0.365 % of ANNNNAAN 8-mers; in test [1], 0.963 % of ANNNNAAN 8-mers; in test [2], 0.713 % of ANNNNAAN 8-mers.

Take AATAGAAA: the binding signal was 0.0759 % of ANNNNAAN 8-mers with POU1 (OCT1 POU domain), 0.0972 % of ANNNNAAN 8-mers with POU2 (OCT2 POU domain), 0.0858 % of ANNNNAAN 8-mers in test [1] and 0.071 % of ANNNNAAN 8-mers in test [2].

In the case of ATCCCAAT, the binding signal with POU1 (OCT1 POU domain) is 0.0317 % of ANNNNAAN 8-mers; with POU2 (OCT2 POU domain) it was 0.038 % of ANNNNAAN 8-mers; in test [1] it was 0.025 % of ANNNNAAN 8-mers; in test [2], 0.033 % of ANNNNAAN 8-mers.

Take ATCTAAAG: the binding signal was 0.0412 % of ANNNNAAN 8-mers with POU1 (OCT1 POU domain), 0.0397 % of ANNNNAAN 8-mers with POU2 (OCT2 POU domain), 0.0503 % of ANNNNAAN 8-mers in test [1] and 0.0479 % of ANNNNAAN 8-mers in test [2].

For AAGGAAAC, the binding signal is 0.0385 % of ANNNNAAN 8-mers in the test with POU1 (OCT1 POU domain), 0.0403 % of ANNNNAAN 8-mers in the test with POU2 (OCT2 POU domain), 0.0511 % of ANNNNAAN 8-mers in test [1] and 0.038 % of ANNNNAAN 8-mers in test [2].

With ACCTTAAG, the binding signal with POU1 (OCT1 POU domain) is 0.0198 % of ANNNNAAN 8-mers; with POU2 (OCT2 POU domain), 0.0219 % of ANNNNAAN 8-mers; in test [1] it was 0.0187 % of ANNNNAAN 8-mers; in test [2], 0.0281 % of ANNNNAAN 8-mers.

For AGGAAAAA, the binding signal in the test with POU1 (OCT1 POU domain) is 0.134 % of ANNNNAAN 8-mers; with POU2 (OCT2 POU domain), 0.0909 % of ANNNNAAN 8-mers; in test [1], 0.18 % of ANNNNAAN 8-mers; in test [2] it was 0.102 % of ANNNNAAN 8-mers.

Turning to ATGTAAAT, the binding signal with POU1 (OCT1 POU domain) was 3.45 % of ANNNNAAN 8-mers; with POU2 (OCT2 POU domain), 2.89 % of ANNNNAAN 8-mers; in test [1], 2.3 % of ANNNNAAN 8-mers; in test [2], 3.57 % of ANNNNAAN 8-mers.

As for AGGGTAAG, the binding signal in the test with POU1 (OCT1 POU domain) is 0.0503 % of ANNNNAAN 8-mers; with POU2 (OCT2 POU domain) it was 0.0541 % of ANNNNAAN 8-mers; in test [1], 0.0531 % of ANNNNAAN 8-mers; in test [2], 0.0776 % of ANNNNAAN 8-mers.

As for AGCTTAAA, the binding signal in the test with POU1 (OCT1 POU domain) is 0.037 % of ANNNNAAN 8-mers; with POU2 (OCT2 POU domain), 0.0437 % of ANNNNAAN 8-mers; in test [1], 0.0258 % of ANNNNAAN 8-mers; in test [2], 0.0421 % of ANNNNAAN 8-mers.

Regarding ACGGAAAT, the binding signal with POU1 (OCT1 POU domain) was 0.087 % of ANNNNAAN 8-mers; with POU2 (OCT2 POU domain), 0.099 % of ANNNNAAN 8-mers; in test [1], 0.142 % of ANNNNAAN 8-mers; in test [2], 0.0792 % of ANNNNAAN 8-mers.

Take ATTGAAAT: the binding signal with POU1 (OCT1 POU domain) was 0.257 % of ANNNNAAN 8-mers; with POU2 (OCT2 POU domain) it was 0.29 % of ANNNNAAN 8-mers; in test [1], 0.189 % of ANNNNAAN 8-mers; in test [2] it was 0.137 % of ANNNNAAN 8-mers.
